BAZ2B inh: qHTS Assay for Inhibitors of BAZ2B; Bromodomain adjacent to zinc finger domain protein 2B (Homo sapiens), Q9UIF8; AlphaScreen BAZ2B-H3K14Ac peptide displacement; Potency, µM (doses to about 114 µM), most hits filed as inhibitors; 4.4% of 360,000 active; also: nearly all actives have a fitted effect of over 60% in size
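AlphaScreen displacement: compounds (up to 110uM) incubated 30 min at room temperature with a preformed 50 nM BAZ2B/50 nM biotinylated H3K14Ac peptide complex in PBS pH 7.4 with Tween-20. Donor and acceptor beads at 10 ug/mL final added, 20 min light-protected before reading.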
JMJD2A Tudor inh: qHTS Assay for Inhibitors of JMJD2A-Tudor Domain | Potency, µM (series often up to 114 µM), hits mostly inhibitors | 4.4% of 390,000 active | AlphaScreen JMJD2A-Tudor / H3K4me3 peptide binding; also: nearly all actives have a fitted effect of over 50% in size
HP1b binding inh: HTS for Inhibitors of HP1-beta Chromodomain Interactions with Methylated Histone Tails. AlphaScreen HP1-beta / biotin-H3K9me3 peptide binding. Potency, µM (top dose mostly 114 µM), actives largely listed as inhibitors. Chromobox protein homolog 1 (Homo sapiens), P83916. 0.56% of 390,000 active; also: nearly all actives have a fitted effect of over 70% in size
Target sequence (P83916 whole entry, looked up): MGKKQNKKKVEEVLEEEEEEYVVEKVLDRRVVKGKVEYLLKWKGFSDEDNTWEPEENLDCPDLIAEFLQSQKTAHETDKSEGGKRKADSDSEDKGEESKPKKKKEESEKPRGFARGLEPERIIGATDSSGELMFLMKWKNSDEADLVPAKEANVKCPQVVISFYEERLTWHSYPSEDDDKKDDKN
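Compound inhibition of the preformed complex between 50 nM HP1-beta and 50 nM biotinylated H3K9me3 peptide was read by AlphaScreen. Buffer was PBS pH 7.4 with 0.01% Tween-20. Incubations ran 30 min at room temperature, with 10 ug/mL donor/acceptor beads.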
G9a inh: qHTS Assay for Inhibitors of Histone Lysine Methyltransferase G9a | Histone-lysine N-methyltransferase EHMT2 (Homo sapiens), Q96KQ7 | G9a H3K9 monomethylation, AlphaScreen, 2 h | Potency, µM (doses to about 102 µM), hits mostly inhibitors | 8.8% of 350,000 active | AID 504332, 2011; also: nearly all actives have a fitted effect of over 75% in size
Target sequence (Q96KQ7 913-1193 limits assumed): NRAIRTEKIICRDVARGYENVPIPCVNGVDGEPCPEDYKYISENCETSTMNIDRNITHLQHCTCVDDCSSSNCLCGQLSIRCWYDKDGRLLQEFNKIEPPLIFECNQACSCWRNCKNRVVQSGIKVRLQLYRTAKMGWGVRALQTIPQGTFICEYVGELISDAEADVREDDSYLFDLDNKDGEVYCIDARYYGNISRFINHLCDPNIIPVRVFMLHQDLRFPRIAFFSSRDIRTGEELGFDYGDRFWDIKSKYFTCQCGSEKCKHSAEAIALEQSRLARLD
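Enzyme 20 nM + cpd, 15 min RT; add b-H3K9 pep 500 nM / SAM 20 uM; 2 h RT; anti-H3K9me1 Ab 0.5 ug/mL + SA donor / anti-rabbit acceptor beads 20 ug/mL each, 10 min; AlphaScreen read.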
L3MBTL1 block: qHTS Assay for the Inhibitors of L3MBTL1 | AID 485360, 2010 | Potency, µM (top dose mostly 57.1 µM), actives largely listed as inhibitors | AlphaScreen L3MBTL1–H3K9me1 peptide binding | Lethal(3)malignant brain tumor-like protein 1 (Homo sapiens), Q9Y468 | 0.66% of 230,000 active; also: nearly all actives have a fitted effect of over 60% in size
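L3MBTL1 50 nM + b-AHA-H3(1-15)K9me1 75 nM, 30 min RT; compound added, 30 min RT; streptavidin donor/Ni-chelate acceptor beads 10 ug/mL each final, 30 min RT dark; AlphaScreen read.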
Hits are given with their value; ! = not active in a repeat; [ ] = another dose, or the depositor's remark. The list is not random: actives were taken first. Their share in the collection is about 11%. Calls follow the shape of the dose curve; as a rule, active = well fitted inhibition curve with a large enough effect; inconclusive = small, poorly fitted or top-dose-only effect; inactive = no such curve, though single readings can be large or run the other way.

CC(C)CCNC(=O)CN1C(=O)c2cccnc2Oc2ccccc21 was read as BAZ2B inh inactive, JMJD2A Tudor inh inactive, HP1b binding inh inactive and G9a inh inactive.
For Fc1ccc(-c2nc3nc4ccccc4nc3n2Cc2ccco2)cc1 the results were BAZ2B inh inactive, JMJD2A Tudor inh inactive, HP1b binding inh inactive, G9a inh inactive and L3MBTL1 block inactive.
`CCC(=O)N1CCc2cc(Br)cc(S(=O)(=O)N3CCCC(C(=O)Nc4cccc(Cl)c4C)C3)c21` (centres undefined) gave BAZ2B inh inactive, JMJD2A Tudor inh inactive, HP1b binding inh inactive and G9a inh inactive.
Screening C=CCCC(=O)Nc1nc(C)c(-c2csc(Nc3cccc(OC)c3)n2)s1 returned BAZ2B inh inconclusive, JMJD2A Tudor inh inconclusive, HP1b binding inh inactive, G9a inh inconclusive and L3MBTL1 block inactive.
Cc1ccc(Nc2nn3c(=O)c4cc5c(cc4nc3s2)OCO5)cc1Cl was read as BAZ2B inh inactive, JMJD2A Tudor inh inactive, HP1b binding inh inactive and G9a inh inactive.
Screening COc1ccc(NC(=O)c2ccc(-c3ccc(-c4noc(C)n4)cc3C)cc2)cc1OCCN(C)C returned G9a inh 15.8µM.
For CCOC(=O)CCCc1sc(N)nc1-c1[nH]c(=O)[nH]c1C the results were BAZ2B inh 6.3µM, JMJD2A Tudor inh 2.2µM, HP1b binding inh inconclusive, G9a inh 4.5µM and L3MBTL1 block inactive.
`Cc1ccc(NC(=O)CSc2nnc(-c3cccnc3)s2)cc1` gave BAZ2B inh inactive, JMJD2A Tudor inh inactive, HP1b binding inh inactive, G9a inh 79µM and L3MBTL1 block inactive.
CCOC(=O)c1ccc(NC(=O)c2c(N3CCCC3=O)c3cc(OC)ccc3n2C)cc1 was read as BAZ2B inh inactive, JMJD2A Tudor inh inactive, HP1b binding inh inactive and G9a inh inactive.
For CCOc1ccc(NC(=S)N2CCN(S(=O)(=O)c3ccc(OC)cc3)CC2)cc1 the results were BAZ2B inh inconclusive, JMJD2A Tudor inh inactive and HP1b binding inh inactive.
`COc1cc(F)c(S(=O)(=O)N2CCCN(S(=O)(=O)c3cccc(NC(C)=O)c3)CC2)c(F)c1` gave JMJD2A Tudor inh inactive.
Screening CCOC(=O)c1cc(N)cc([N+](=O)[O-])c1 returned BAZ2B inh inactive, JMJD2A Tudor inh inactive, HP1b binding inh inactive, G9a inh inconclusive and L3MBTL1 block inactive.
Screening COC(=O)C1Cc2c([nH]c3ccccc23)CN1 (centres undefined) returned BAZ2B inh inactive, JMJD2A Tudor inh inactive, HP1b binding inh inactive, G9a inh 40µM and L3MBTL1 block inactive.
Screening COc1ccccc1NC(=O)CCNS(=O)(=O)c1ccc2c(c1)CCCC(=O)N2 returned BAZ2B inh inactive, JMJD2A Tudor inh inactive, HP1b binding inh inactive and G9a inh inactive.
Screening O=C(NCn1cnccc1=O)c1ccccc1 returned BAZ2B inh inactive, JMJD2A Tudor inh inactive, HP1b binding inh inactive and G9a inh inactive[12.7 µM].
Screening CC1CCCN(CCOCCOc2ccc(Br)cc2Cl)C1 (centres undefined) returned BAZ2B inh inconclusive, JMJD2A Tudor inh 2.8µM, HP1b binding inh inconclusive, G9a inh 10µM and L3MBTL1 block inactive.
Screening CCCc1cc(C(=O)Nc2sc3c(c2C(=O)OCC)CCCC3)no1 returned BAZ2B inh inactive, JMJD2A Tudor inh inactive, HP1b binding inh inactive, G9a inh inactive and L3MBTL1 block inconclusive.
For CCc1nnc(NC(=O)Cc2c[nH]c3ccccc23)s1 the results were BAZ2B inh inactive, JMJD2A Tudor inh inactive, HP1b binding inh inactive and G9a inh 44.7µM.
C[N+](C)(CCCOc1ccccc1)c1ccccc1 was read as G9a inh inactive[21.5 µM].
For O=C(O)CCc1ccc(-c2ccccc2)n1Cc1ccco1 the results were BAZ2B inh 50µM, JMJD2A Tudor inh inconclusive, HP1b binding inh inactive and G9a inh 32µM.
For COc1ccc(N2CC(C(=O)N/N=C/c3cc([N+](=O)[O-])ccc3O)CC2=O)cc1 (centres undefined) the results were BAZ2B inh 35.5µM, JMJD2A Tudor inh 79.4µM, HP1b binding inh inactive and G9a inh inactive.
Cc1cccc(NC(=O)c2cnn(-c3ccccc3)c2-n2cccc2)c1C was read as BAZ2B inh inactive, JMJD2A Tudor inh inactive, HP1b binding inh inactive and G9a inh inactive.
Cc1cccn2c(=O)c3cc(C(=O)NCCN4CCOCC4)c(=N)n(CCCN4CCOCC4)c3nc12 was read as BAZ2B inh inactive, JMJD2A Tudor inh inactive, HP1b binding inh inconclusive and G9a inh 50µM.
Screening O=C(CCCCCNC(=S)Nc1ccc(Cl)cc1)C[N+](=O)[O-] returned BAZ2B inh inactive, JMJD2A Tudor inh inactive, HP1b binding inh inconclusive, G9a inh inconclusive and L3MBTL1 block inactive.
`CCOC(=O)c1c(-c2ccccc2)csc1NC(=O)c1cc(-c2cccc(Cl)c2)on1` gave BAZ2B inh inactive, JMJD2A Tudor inh inactive, HP1b binding inh inactive and G9a inh 8.91µM.
Screening COc1cc2c(cc1OC)C(c1cccs1)N(C(=O)c1cccc(S(=O)(=O)N(C)C)c1)CC2 (centres undefined) returned BAZ2B inh inactive, JMJD2A Tudor inh inconclusive, HP1b binding inh inactive, G9a inh 50µM and L3MBTL1 block inactive.
Screening CCOc1ccc(NC(=O)CCS(=O)(=O)c2cccc3nonc23)cc1 returned BAZ2B inh inactive, JMJD2A Tudor inh inactive, HP1b binding inh inactive and G9a inh inactive.
`CC(=O)Nc1ccc(NC(=O)C(C)Sc2nc3ccccc3c(=O)n2Cc2ccco2)cc1` (centres undefined) gave BAZ2B inh inactive, JMJD2A Tudor inh inactive, HP1b binding inh inactive, G9a inh 56µM and L3MBTL1 block inactive.
`CCOc1ccccc1NC(=O)C(=O)N/N=C/c1ccc([N+](=O)[O-])cc1` gave BAZ2B inh inactive, JMJD2A Tudor inh inactive, HP1b binding inh inactive, G9a inh inactive and L3MBTL1 block inactive.
`CC1(C)CC(=O)C(C(C2=C(O)CC(C)(C)CC2=O)c2ccc([N+](=O)[O-])cc2)C(=O)C1` (centres undefined) gave BAZ2B inh inactive, JMJD2A Tudor inh inactive, HP1b binding inh inactive, G9a inh 32µM and L3MBTL1 block inactive.
For N#CC(=C1C=CC(=NO)C(Cl)=C1)c1ccc(Cl)cc1 the results were JMJD2A Tudor inh 20µM and HP1b binding inh inconclusive.
Screening Cc1cc(O)c(C(C)C)cc1N=Cc1ccc(N(C)C)cc1 returned JMJD2A Tudor inh 50.1µM and HP1b binding inh 44.7µM.
Screening CCN(CC)c1ccc(C2Nc3cccc4cccc(c34)N2)c(O)c1 returned BAZ2B inh 11µM, JMJD2A Tudor inh 35µM, HP1b binding inh inconclusive, G9a inh 32µM and L3MBTL1 block inconclusive.
For CCN(CC)c1ccc(NC(=O)COC(=O)CCC(=O)c2cccs2)cc1 the results were BAZ2B inh 45µM, JMJD2A Tudor inh inconclusive, HP1b binding inh inconclusive, G9a inh inactive[2.33 µM] and L3MBTL1 block inactive.

Compound activity: PubChem, National Center for Advancing Translational Sciences (NCATS)
